# Screening results as filed in PubChem.
# Yp Topo-I inh – Y. pestis Topo-I inhibition via cleavage products; Y. pestis Topo-I cleavage product accumulation, plate reader; activity, % at 10 µM; 360,000 tested, 0.064% active; in the data active means activity above about 50%, passing the limit was not always enough
# PrP 5UTR inh – inhibition of PrP 5' UTR reporter expression; 340,000 tested, 0.35% active; cell-based PrP 5' UTR mRNA reporter, plate reader; inhibition, % (concentration not given with the values); in the data active means inhibition above about 52%; further: 0 = median of the neutral control wells
# BJeLR lethal – kills HRASV12-expressing BJeLR cells; BJeLR (HRASV12) viability, CellTiter-Glo ATP luminescence, 48 h; inhibition, % (test concentration not listed); 300,000 tested, 0.17% active; AID 1554; in the data active means inhibition above about 50%
# RN4220 kill – kills Staphylococcus aureus RN4220; AID 1259311; S. aureus RN4220 growth, OD600, 16 h; inhibition, % (test concentration not listed); 330,000 tested, 0.33% active; in the data active means inhibition above about 85%;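 further: plate controls were untreated cells for no effect and reference antibiotic for full effect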
# Sa ugtP lethal – compounds lethal to S. aureus RN4220 ugtP deletion mutant; OD600 growth, 16 h; growth inhibition, % (no concentration beside the values); 330,000 tested, 0.54% active; in the data active means growth inhibition above about 68%;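 further: plate controls were untreated wells for no effect and antibiotic for full effect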
# PfHsp40 yeast – compounds rescuing yeast from Plasmodium falciparum HSP40 toxicity; S. cerevisiae expressing PfHsp40, growth rescue, ATP luminescence; growth rescue, % at 12.5 µM; 340,000 tested, 0.68% active; AID 504582; in the data active means growth rescue above about 28%, passing the limit was not always enough;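 further: yeast W303a lacking pdr1 and pdr3 grown in galactose medium; growth measured after three days at 30 °C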
# * marks the source's active call; other numbers are inactive results; ? = inconclusive; . = no result shown. Sampled rows, rich in hits. Any-hit rate of the full collection: about 1.4%.
SMILES,Yp Topo-I inh,PrP 5UTR inh,BJeLR lethal,RN4220 kill,Sa ugtP lethal,PfHsp40 yeast
CC(C)c1ccc2c(c1)CCC1C(C)(CN)CCCC21C (stereo not drawn),0,-21,107*,-10,7,-1
COc1cc(-c2c(-c3ccc4c(c3)OCO4)noc2-c2ccsc2)ccc1F,3,-19,5,-6,87*,?
CC(C)COc1ccc(C(O)=C2C(=O)C(=O)N(CCN(C)C)C2c2ccncc2)cc1 (stereo not drawn),.,.,.,2,0,.
Cc1ccc(OC(=O)C2c3ccccc3Oc3ccccc32)cc1C,9,-18,-4,-1,90*,0
Cc1ccc(C(C)C)c(OCc2ccc(C(=O)NN=Cc3ccc(C(=O)O)cc3)cc2)c1,.,.,.,8,26,.
C#CCOCCOCCOCCNc1nc(N2CCOCC2)nc(N2CCN(C(=O)C(CCCCN)n3cc(CN)nn3)CC2)n1 (stereo not drawn),.,.,.,-1,0,.
O=C(O)C1=CCC(c2ccc(Cl)cc2)N(S(=O)(=O)c2ccc(Cl)cc2)C1c1ccc(F)cc1 (stereo not drawn),.,.,.,19,40,.
CCCCCCCCCCCC(=O)NC(C(=O)O)C(O)c1ccccc1 (stereo not drawn),22,-12,7,8,15,59*
Cc1ccc(C=C2CCC(C3CCCC3)C2=O)cc1 (stereo not drawn),.,.,.,2,10,.
COc1ccc(C2CC(=O)C=C(c3cc(Cl)cc(Cl)c3)C2)cc1 (stereo not drawn),.,.,.,9,14,.
CC(C)(C)OC(=O)NCCCCCNC(=O)c1[nH]cnc1C(=O)NC(Cc1ccccc1)C(=O)OCc1ccccc1 (stereo not drawn),.,.,.,0,-24,.
CNC(=O)c1nnsc1S(=O)c1ccc(Cl)cc1 (stereo not drawn),7,-8,23,99*,100*,79*
Cc1cc(C)cc(OCC(=O)NNC(=S)NC(=O)C2CC2)c1,-11,-34,-13,68,33,112*
CC(=O)C1=C(C)N(CC2CC2)C(=O)NC1c1cccs1 (stereo not drawn),.,.,.,7,-1,.
Cc1onc(-c2c(F)cccc2Cl)c1C(=O)NC1C(=O)N2C1SC(C)(C)C2C(=O)O (stereo not drawn),.,.,.,100*,100*,.
COc1cc2c(c(OC)c1OC)-c1ccc(C(=O)O)cc1C(NC(C)=O)CC2 (stereo not drawn),.,.,.,4,0,.
COc1ccc(C2C=CCN(C(=O)C3CC3)C(C)C(=O)N2Cc2ccc(F)cc2)cc1 (stereo not drawn),.,.,.,1,1,.
Cc1ccc(Cn2ncn3c(cc4ccccc43)c2=O)cc1,33,-14,8,2,93*,2
CN1CC2C3C(=O)N(Cc4ccccc4)C(=O)C3[C@](C)(C1=O)N2C(=O)c1ccc(C(C)(C)C)cc1 (stereo partly drawn),.,.,.,9,3,.
COc1ccc(C(=O)NC(=S)Nc2ccc(N3CCN(C(C)=O)CC3)cc2)cc1[N+](=O)[O-],10,-14,3,4,99*,0
CCOC(=O)c1c(CSC(=N)N)n(-c2ccc(Br)cc2)c2cc(Br)c(OC(C)=O)cc12,1,-30,.,0,-8,-1
CCOC1OC(C(=O)N2CCN(C)CC2)=CC(C2CCCCC2)C1CCCO (stereo not drawn),.,.,.,4,-8,.
O=C1C=C(c2ccc(C(=O)O)cc2)CC(c2ccc(Cl)cc2)C1 (stereo not drawn),.,.,.,14,16,.
CC(C)c1ccc2c(c1)C1(NN=C(c3ccccc3)S1)C(=O)N2 (stereo not drawn),-4,24,16,94*,98*,41*
COc1ccc(C)cc1Nc1nc(-c2ccccc2O)nc2ccccc12,3,-28,8,53,91*,0
SMILES,Yp Topo-I inh,PrP 5UTR inh,BJeLR lethal,RN4220 kill,Sa ugtP lethal,PfHsp40 yeast
CCN(C(=O)c1ccccc1F)c1nc(-c2ccc(OC)cc2)cs1,18,-51,2,-7,90*,4
O=S(=O)(C=Cc1ccccc1)Nc1ccc(N2CCOCC2)cc1,.,.,.,5,9,.
COc1ccc(CCCC(=O)NCCc2ccccc2)c(C)c1,6,-21,6,5,5,40*
O=C(O)CN1C(=O)/C(=C\c2ccccc2OCc2ccc(Cl)cc2Cl)SC1=S,3,15,6,58,64,53*
Cc1ccc(CCNc2ncnc(Cl)c2N)cc1,-1,-51,.,0,5,733*
COc1ccc(-c2nn(-c3ccccc3)cc2C(=O)NN=Cc2ccc([N+](=O)[O-])o2)cc1,.,.,.,97*,100*,.
CCOc1ccc(N=Cc2c(C)[nH]n(-c3nc4ccccc4[nH]3)c2=O)cc1,44,-7,65*,9,-1,-3
CCOC(=O)C1C2COc3ccccc3C2N2C(=O)C(C)NC(=O)[C@@]12C (stereo partly drawn),.,.,.,-2,-2,.
O=S(=O)(c1c(F)cccc1F)N(CCc1ccc(F)cc1)C[C@@H](O)COCc1ccccc1,41,1,.,.,.,114*
Cc1nn(-c2ccccc2)c2c1C1(C(=O)N(C(C)C)c3ccccc31)C(C#N)=C(N)O2 (stereo not drawn),17,-17,-1,92*,67,-1
COc1ccc(N2C(=O)N3C(c4ccc(Cl)cc4)C4C(=O)N(C5CCCCC5)C(=O)C4[C@]3(Cc3ccc(Cl)cc3)C2=O)cc1 (stereo partly drawn),.,.,.,1,0,.
COc1ccccc1N(CC(=O)Nc1cccc(C(F)(F)F)c1)S(C)(=O)=O,4,-16,-1,4,1,0
N#CC(=Cc1cn(CC(=O)O)c2ccccc12)C(=O)NCc1ccccc1,.,.,.,4,0,.
COc1ccc(-c2cc3nc(-c4ccccc4)cc(N4CCCC(O)C4)n3n2)cc1 (stereo not drawn),17,-14,4,-6,13,66*
CCCCc1cc(=O)oc2c(CN3CCCC3)c(O)ccc12,2,-29,2,2,-4,1
N#C/C(=C\c1ccc2c(c1)OCO2)C(=O)NCc1ccco1,9,-23,5,1,0,53*
Cc1ccc(C(=O)Nc2ccc(C(=O)NN=Cc3cccnc3)cc2)cc1,.,.,.,-2,-6,.
Nc1nc2sc3c(c2c(=O)s1)CCCC3,-7,-50,-4,9,38,290*
O=C(COC(=O)c1ccc2c(c1Cl)C(=O)c1ccccc1C2=O)NC1CC1,-9,-22,0,87*,80,1
CC(=O)Nc1cccc(NC(C)=O)n1,-3,-8,-2,4,11,0
CCCCNC(=O)C1CCCN1S(=O)(=O)c1cccc2cccnc12 (stereo not drawn),.,.,.,1,-2,.
Cc1cc(C(C)(C)CC(C)(C)C)ccc1OCCOCC[N+](C)(C)Cc1ccccc1,-27,-26,.,101*,100*,?
C/C(=N\Nc1ccc2nncn2n1)c1ccccn1,1,.,62*,.,.,.
CCc1nc(NC(C(=O)O)C(C)CC)c2oc3ccccc3c2n1 (stereo not drawn),.,.,.,4,0,.
O=c1[nH]c(=O)n(C2CC(O)C(CO)O2)cc1I (stereo not drawn),-8,-37,.,3,-2,-1
